# Tests used:
# [1] = molecular target: T1, Phosphorylase b kinase gamma catalytic chain, liver/testis isoform (Homo sapiens) (UniProt P15735); conditions: at 1 µM
# T1 sequence (whole entry): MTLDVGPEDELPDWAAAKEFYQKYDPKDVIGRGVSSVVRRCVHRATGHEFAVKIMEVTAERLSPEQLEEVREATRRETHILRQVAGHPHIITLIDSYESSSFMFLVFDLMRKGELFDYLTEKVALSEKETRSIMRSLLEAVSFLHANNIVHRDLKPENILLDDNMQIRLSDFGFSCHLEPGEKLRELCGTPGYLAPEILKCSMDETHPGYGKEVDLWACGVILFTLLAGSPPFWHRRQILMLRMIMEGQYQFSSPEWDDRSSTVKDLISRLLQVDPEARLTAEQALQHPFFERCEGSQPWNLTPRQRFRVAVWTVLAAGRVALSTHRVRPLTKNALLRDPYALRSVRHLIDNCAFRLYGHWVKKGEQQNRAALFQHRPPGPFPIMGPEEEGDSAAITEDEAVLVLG
# [2] = molecular target: T1, Phosphorylase b kinase gamma catalytic chain, liver/testis isoform (Homo sapiens); conditions: at 10 µM
# [3] = molecular target: Serine/threonine-protein kinase pim-1 (Homo sapiens) (UniProt P11309); conditions: at 1 µM
# [4] = molecular target: Serine/threonine-protein kinase pim-1 (Homo sapiens) (UniProt P11309); conditions: at 10 µM
# [5] = molecular target: Serine/threonine-protein kinase pim-2 (Homo sapiens) (UniProt Q9P1W9); conditions: at 1 µM
# [6] = molecular target: Serine/threonine-protein kinase pim-3 (Homo sapiens) (UniProt Q86V86); conditions: at 1 µM
# [7] = molecular target: Serine/threonine-protein kinase pim-3 (Homo sapiens) (UniProt Q86V86); conditions: at 10 µM
# [8] = molecular target: Serine/threonine-protein kinase PLK1 (Homo sapiens) (UniProt P53350); conditions: at 1 µM
# [9] = molecular target: Serine/threonine-protein kinase PLK1 (Homo sapiens) (UniProt P53350); conditions: at 10 µM
# [10] = molecular target: Serine/threonine-protein kinase PLK3 (Homo sapiens) (UniProt Q9H4B4); conditions: at 1 µM
# [11] = molecular target: Serine/threonine-protein kinase PLK3 (Homo sapiens) (UniProt Q9H4B4); conditions: at 10 µM
# [12] = molecular target: T2, cAMP-dependent protein kinase catalytic subunit PRKX (Homo sapiens) (UniProt P51817); conditions: at 1 µM
# T2 sequence (whole entry): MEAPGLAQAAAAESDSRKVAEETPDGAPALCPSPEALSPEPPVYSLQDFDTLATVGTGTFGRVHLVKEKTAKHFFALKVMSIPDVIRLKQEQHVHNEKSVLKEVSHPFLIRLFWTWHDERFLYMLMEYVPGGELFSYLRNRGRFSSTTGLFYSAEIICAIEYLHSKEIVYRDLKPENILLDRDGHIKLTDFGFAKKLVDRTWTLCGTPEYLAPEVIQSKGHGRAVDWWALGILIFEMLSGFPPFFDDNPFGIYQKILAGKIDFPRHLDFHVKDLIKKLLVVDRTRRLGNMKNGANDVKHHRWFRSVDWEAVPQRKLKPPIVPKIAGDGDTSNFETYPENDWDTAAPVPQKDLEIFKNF
# [13] = molecular target: T2, cAMP-dependent protein kinase catalytic subunit PRKX (Homo sapiens); conditions: at 10 µM
# [14] = molecular target: Protein-tyrosine kinase 2-beta (Homo sapiens) (UniProt Q14289); conditions: at 1 µM
# [15] = molecular target: Protein-tyrosine kinase 2-beta (Homo sapiens) (UniProt Q14289); conditions: at 10 µM
# [16] = molecular target: Receptor-interacting serine/threonine-protein kinase 2 (Homo sapiens) (UniProt O43353); conditions: at 1 µM
# [17] = molecular target: Receptor-interacting serine/threonine-protein kinase 2 (Homo sapiens) (UniProt O43353); conditions: at 10 µM
# [18] = molecular target: Rho-associated protein kinase 1 (Homo sapiens) (UniProt Q13464); conditions: at 1 µM
# [19] = molecular target: Rho-associated protein kinase 1 (Homo sapiens) (UniProt Q13464); conditions: at 10 µM
# [20] = molecular target: Serine/threonine-protein kinase pim-2 (Homo sapiens) (UniProt Q9P1W9); conditions: at 10 µM
# Serine/threonine-protein kinase PLK3 (Homo sapiens), sequence (Q9H4B4 whole entry, looked up): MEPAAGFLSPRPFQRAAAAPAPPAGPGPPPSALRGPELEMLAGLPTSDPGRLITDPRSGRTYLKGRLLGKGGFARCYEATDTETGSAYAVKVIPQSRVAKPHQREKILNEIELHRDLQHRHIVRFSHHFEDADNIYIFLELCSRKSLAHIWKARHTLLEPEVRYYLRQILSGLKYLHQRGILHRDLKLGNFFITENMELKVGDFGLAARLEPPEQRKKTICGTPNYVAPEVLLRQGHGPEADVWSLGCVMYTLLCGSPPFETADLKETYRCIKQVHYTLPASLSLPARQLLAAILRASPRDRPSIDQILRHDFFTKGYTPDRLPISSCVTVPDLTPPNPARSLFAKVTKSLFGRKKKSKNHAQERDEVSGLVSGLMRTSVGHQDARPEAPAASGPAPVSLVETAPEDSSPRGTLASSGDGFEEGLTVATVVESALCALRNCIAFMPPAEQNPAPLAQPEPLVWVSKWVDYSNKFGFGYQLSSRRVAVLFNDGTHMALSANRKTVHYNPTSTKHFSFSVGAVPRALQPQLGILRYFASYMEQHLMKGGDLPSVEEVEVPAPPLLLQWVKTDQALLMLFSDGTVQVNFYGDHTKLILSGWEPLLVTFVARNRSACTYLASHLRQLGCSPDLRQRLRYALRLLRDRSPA
# Serine/threonine-protein kinase pim-1 (Homo sapiens), sequence (P11309 whole entry, looked up): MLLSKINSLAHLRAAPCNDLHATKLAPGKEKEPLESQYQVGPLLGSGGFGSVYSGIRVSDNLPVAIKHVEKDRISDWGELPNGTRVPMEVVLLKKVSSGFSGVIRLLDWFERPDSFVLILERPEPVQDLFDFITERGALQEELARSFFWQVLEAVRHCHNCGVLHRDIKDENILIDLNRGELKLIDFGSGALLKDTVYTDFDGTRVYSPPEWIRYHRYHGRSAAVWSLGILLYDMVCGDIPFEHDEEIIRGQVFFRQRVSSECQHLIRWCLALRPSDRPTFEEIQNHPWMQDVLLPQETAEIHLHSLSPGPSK
# Receptor-interacting serine/threonine-protein kinase 2 (Homo sapiens), sequence (O43353 whole entry): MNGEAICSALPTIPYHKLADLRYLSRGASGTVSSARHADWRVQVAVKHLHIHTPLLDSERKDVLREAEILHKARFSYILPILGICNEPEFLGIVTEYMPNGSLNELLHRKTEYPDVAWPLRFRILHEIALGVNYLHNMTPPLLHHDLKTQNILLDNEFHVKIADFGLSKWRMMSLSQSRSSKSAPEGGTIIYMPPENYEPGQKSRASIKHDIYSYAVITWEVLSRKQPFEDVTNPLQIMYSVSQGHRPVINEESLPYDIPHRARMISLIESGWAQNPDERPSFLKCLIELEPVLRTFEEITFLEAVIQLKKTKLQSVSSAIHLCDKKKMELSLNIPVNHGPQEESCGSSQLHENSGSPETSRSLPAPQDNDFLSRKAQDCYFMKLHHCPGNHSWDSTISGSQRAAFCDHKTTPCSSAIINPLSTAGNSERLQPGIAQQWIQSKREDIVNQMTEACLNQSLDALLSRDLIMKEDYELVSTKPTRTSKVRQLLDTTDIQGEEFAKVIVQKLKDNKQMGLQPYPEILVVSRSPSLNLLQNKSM
# Serine/threonine-protein kinase pim-2 (Homo sapiens), sequence (Q9P1W9 whole entry, looked up): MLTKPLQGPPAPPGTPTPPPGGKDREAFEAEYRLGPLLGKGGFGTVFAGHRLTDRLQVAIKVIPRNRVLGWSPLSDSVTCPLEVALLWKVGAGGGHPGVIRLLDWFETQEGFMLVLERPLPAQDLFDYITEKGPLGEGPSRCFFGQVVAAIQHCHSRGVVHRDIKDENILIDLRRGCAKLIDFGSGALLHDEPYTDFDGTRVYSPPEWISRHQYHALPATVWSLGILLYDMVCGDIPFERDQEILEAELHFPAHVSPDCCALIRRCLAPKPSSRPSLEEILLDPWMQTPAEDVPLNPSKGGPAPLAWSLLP
# Rho-associated protein kinase 1 (Homo sapiens), sequence (Q13464 2-1354 limits assumed): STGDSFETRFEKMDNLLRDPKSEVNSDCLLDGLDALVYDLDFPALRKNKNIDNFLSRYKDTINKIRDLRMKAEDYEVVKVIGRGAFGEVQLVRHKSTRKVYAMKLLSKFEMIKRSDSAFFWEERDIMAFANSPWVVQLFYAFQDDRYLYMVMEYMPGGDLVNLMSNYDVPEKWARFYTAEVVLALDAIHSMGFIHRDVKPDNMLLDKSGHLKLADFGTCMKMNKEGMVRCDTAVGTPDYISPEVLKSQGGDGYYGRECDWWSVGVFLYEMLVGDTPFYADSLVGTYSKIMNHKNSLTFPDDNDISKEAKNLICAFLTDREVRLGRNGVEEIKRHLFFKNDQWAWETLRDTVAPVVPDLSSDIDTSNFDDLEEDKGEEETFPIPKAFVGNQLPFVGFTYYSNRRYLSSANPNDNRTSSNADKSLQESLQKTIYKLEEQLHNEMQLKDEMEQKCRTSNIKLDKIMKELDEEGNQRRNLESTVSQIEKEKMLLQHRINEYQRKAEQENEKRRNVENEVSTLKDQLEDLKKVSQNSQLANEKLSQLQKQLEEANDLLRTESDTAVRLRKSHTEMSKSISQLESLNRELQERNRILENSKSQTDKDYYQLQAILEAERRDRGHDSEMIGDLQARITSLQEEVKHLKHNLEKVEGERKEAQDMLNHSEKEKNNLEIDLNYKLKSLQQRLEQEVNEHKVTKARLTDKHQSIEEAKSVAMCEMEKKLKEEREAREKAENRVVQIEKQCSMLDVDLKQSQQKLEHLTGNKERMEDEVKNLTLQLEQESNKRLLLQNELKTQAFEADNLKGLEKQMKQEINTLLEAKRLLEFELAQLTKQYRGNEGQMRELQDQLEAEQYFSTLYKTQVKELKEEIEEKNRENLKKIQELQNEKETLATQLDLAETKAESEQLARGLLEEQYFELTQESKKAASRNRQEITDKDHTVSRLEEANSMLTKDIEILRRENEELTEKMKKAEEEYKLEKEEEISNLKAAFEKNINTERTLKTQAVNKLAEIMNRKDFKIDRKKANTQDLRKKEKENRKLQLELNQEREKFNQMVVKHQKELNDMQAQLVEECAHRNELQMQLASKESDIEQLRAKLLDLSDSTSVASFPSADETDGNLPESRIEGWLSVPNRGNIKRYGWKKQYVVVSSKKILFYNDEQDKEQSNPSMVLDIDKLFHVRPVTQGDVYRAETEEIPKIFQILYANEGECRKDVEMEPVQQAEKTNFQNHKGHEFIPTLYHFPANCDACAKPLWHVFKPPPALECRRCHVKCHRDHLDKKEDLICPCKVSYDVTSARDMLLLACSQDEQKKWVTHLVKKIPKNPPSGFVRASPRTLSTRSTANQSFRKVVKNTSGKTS
# Serine/threonine-protein kinase PLK1 (Homo sapiens), sequence (P53350 whole entry): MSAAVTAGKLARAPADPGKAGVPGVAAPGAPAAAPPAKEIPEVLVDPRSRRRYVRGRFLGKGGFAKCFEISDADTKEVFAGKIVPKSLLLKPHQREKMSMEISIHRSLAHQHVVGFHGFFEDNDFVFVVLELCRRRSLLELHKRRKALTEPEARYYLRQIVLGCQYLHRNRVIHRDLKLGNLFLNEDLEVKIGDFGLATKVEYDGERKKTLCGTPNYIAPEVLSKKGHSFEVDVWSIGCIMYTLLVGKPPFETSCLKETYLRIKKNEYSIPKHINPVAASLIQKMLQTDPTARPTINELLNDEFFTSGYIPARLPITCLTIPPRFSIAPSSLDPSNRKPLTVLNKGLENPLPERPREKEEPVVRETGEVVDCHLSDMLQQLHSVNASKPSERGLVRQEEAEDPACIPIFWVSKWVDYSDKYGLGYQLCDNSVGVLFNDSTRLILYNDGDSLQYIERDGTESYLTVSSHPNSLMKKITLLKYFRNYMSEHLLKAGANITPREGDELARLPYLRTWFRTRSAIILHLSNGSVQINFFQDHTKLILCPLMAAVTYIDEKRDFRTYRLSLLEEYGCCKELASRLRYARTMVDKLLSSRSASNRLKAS
SMILES,residual activity [1] [%],residual activity [2] [%],residual activity [3] [%],residual activity [4] [%],residual activity [5] [%],residual activity [6] [%],residual activity [7] [%],residual activity [8] [%],residual activity [9] [%],residual activity [10],residual activity [11] [%],residual activity [12] [%],residual activity [13] [%],residual activity [14] [%],residual activity [15] [%],residual activity [16] [%],residual activity [17] [%],residual activity [18] [%],residual activity [19] [%],residual activity [20] [%]
Nc1ncnc2c1c(-c1ccc(Oc3ccccc3)cc1)cn2C1CCCC1,97,95,103,88,106,88,88,83,50,80% (inactive),91,85,66,86,25,21,15,116,122,–
Cn1sc(=O)n(Cc2ccccc2)c1=O,90,98,–,95,–,80,85,69,70,–,89,76,87,–,–,92,86,–,–,143
COc1cc2nccc(Oc3ccc(NC(=S)NC(=O)c4ccccc4C)cc3)c2cc1OC,61,45,102,99,97,89,87,83,65,80% (inactive),89,68,52,82,60,51,34,–,–,–
O=C1Nc2ccccc2/C1=C\c1c(Cl)[nH]c2ccccc12,87,87,–,26,73,–,–,86,75,–,–,125,79,–,65,84,60,121,–,16
O=C(O)/C=C/c1cc(Br)c(Br)c(Br)c1Br,109,63,49,6,28,78,39,73,22,60% (inactive),-9,68,76,–,–,100,83,–,98,1
Nc1ncnc2c1cnn2-c1ccccc1,97,90,–,126,–,101,97,100,86,93% (inactive),95,94,91,–,97,93,67,–,–,94
Cn1c2ccccc2c2c3c(c4c5ccccc5n(CCC#N)c4c21)CNC3=O,1,2,18,22,25,58,–,–,66,–,–,19,20,4,4,–,–,98,97,40
CCCCc1c(-c2ccc(OC)cc2)[nH]c2nccnc12,113,109,109,88,112,104,113,81,–,–,–,84,101,54,32,67,82,117,102,104
Nc1nccc(-c2c(-c3ccc(F)cc3)ncn2C2CCNCC2)n1,125,114,75,26,120,–,–,–,–,–,–,–,–,–,–,43,16,128,121,–
NCCNc1ncc(C(N)=O)c(Nc2cccc(C(F)(F)F)c2)n1,64,22,82,38,–,–,–,100,73,–,–,–,–,27,3,–,–,104,103,60
O=c1cc(N2CCNCC2)oc2c(-c3ccccc3)cccc12,84,92,84,54,100,88,76,82,55,100% (inactive),95,93,87,–,96,97,82,–,–,–
COc1cc2ncnc(Nc3cccc(Cl)c3)c2cc1OC,104,107,62,48,121,112,101,112,–,83% (inactive),–,122,–,117,76,26,16,–,–,–
CC(C)(C)c1nc2c3ccc(F)cc3c3c(=O)[nH]ccc3c2[nH]1,41,24,–,–,–,–,–,–,–,55% (inactive),64,–,–,–,–,18,20,–,–,–
O=C1Nc2ccc(Cl)cc2/C1=C/c1cc(Cl)c(O)c(Cl)c1,94,83,24,5,17,77,30,83,62,94% (inactive),95,59,63,96,28,32,25,–,121,3
CCOC(=O)c1c(C)[nH]c(/C=C2\C(=O)Nc3ccccc32)c1C,87,92,72,–,–,–,–,–,74,86% (inactive),88,–,–,80,45,96,99,–,–,–
O=C(CCCc1ccc(-c2ccccc2F)cc1)Nc1ccc(O)cc1,109,112,100,97,–,96,97,93,103,99% (inactive),98,100,101,105,104,94,95,107,100,139
CCOc1nc(NC(=O)Cc2cc(OC)ccc2OC)cc(N)c1C#N,118,–,–,–,–,–,–,–,–,–,–,–,–,–,–,–,–,–,–,–
